Source: the supplement of paper PMC6555819

Tested on: RARb homodimer (NR concentration 270 nM)
Assay: PBM binding z-score (relative to random genomic background probes); higher = stronger binding; sequences stand for … in GC…GCGATTGACAGCGTAGAATGAAGG
Method in brief: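 Each nuclear receptor dimer, without ligand, was incubated for 1 h on custom Agilent 4×180K protein-binding microarrays. Binding was detected with antibodies against each partner (one per run), and scanned fluorescence was regression-normalized. The binding z-scores are referenced to random human genomic background probes.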

First: CTCGAATGGTCGTGCTCAGGTGAGTATACCAAAC
Second: CCTGCTAGGTCATGGTCAGCTAGTCTACAGTATG
The PBM binding z-score of the first is lower: 0.249 for the first, 3.22 for the second.

Going from GCTTGTAGATCAAGGTTAAGAATGACTAAGCTAA to CCTATTAGTTGACCATAAGCGCAACCGAAGCTCG, the PBM binding z-score rises from 0.438 to 0.669.

Compared with CGGACTGGGGCATAAGGTTACCATAAGCCAGCCC, CCTGCTAGGTCATGGTCGGCTAATCTACAGTATG is higher in PBM binding z-score: 1.94 for the first, 2.46 for the second.

Compared with CCTAACGGGTCACGAGGTTATAGCACGACGAGCG, CTACCAAGGTGAACAAGGTCGTTGTTTACTATTC is lower in PBM binding z-score: 3.65 for the first, 1.97 for the second.

Compared with TCATATAGGTAACGGTGAAAGTCGAACGATATGA, CGTCCAAGGTCTGAGAGGTCAGTGAATGCCGAGT is higher in PBM binding z-score: -0.17 for the first, 3.72 for the second.

Going from CTACCAAGTTGAACAAGGTCGTTGATTACTATTC to ATCTCTAGGTAAGACTCAGTTCAGTTAAGAACGC, the PBM binding z-score falls from 1.75 to 0.724.

First: TCTATTAGTTGATTGGGGCAACCGAAACAGCGGA
Second: AGAATGAGGTTATACGTAGCTCAGGGAAGAAAGT
The PBM binding z-score of the first is higher: 0.682 for the first, 0.301 for the second.

First: ATCTCTATGTAAAGATAGTTCAGTGAATGCAAAT
Second: CCTCGCAGGCCAGGGTCACTCAAGCATTTCGCTT
The PBM binding z-score of the first is lower: 0.692 for the first, 2.71 for the second.

Going from ATATGTAGGTTAAGGTTCATTCAGGTTGGTTCGC to TAGCCTAGGTCATTGGGCCAGCATAGTACGCATC, the PBM binding z-score rises from 2.18 to 2.94.

First: TCTTGTAGGTCAGCAGGTTAAGAAAGCTGGCCAA
Second: CCTACTGGGCCACGAAAGGTCAGTGATTCAGTGA
The PBM binding z-score of the first is lower: 3.05 for the first, 3.87 for the second.

Compared with CCGACTGGGGCATAAGATTACCATAAGCCAGCCC, ATATGTAGGTTACATTCGGGTCATTCAGGCTATG is higher in PBM binding z-score: -0.156 for the first, 2.86 for the second.

Going from ACTCGGACGACAAAGGTCAGAGCTACGCCAGTGA to GCTAGCTGGTCAGTAAAAGGTCACACACCGGTCG, the PBM binding z-score rises from 4.21 to 4.99.

First: CCGACTGGGGTATAAGGTTACCATAAGCCAGCCC
Second: TCATATAGGTAAAGGTGAAATTCGAACGATATGA
The PBM binding z-score of the first is lower: 0.893 for the first, 1.3 for the second.

Compared with CGTCCAAGGTAAAAGGTCAGTGAAGAGATGACGG, AGTCAAAGTACAGGACGAGGTAACGTAAAGCACG is lower in PBM binding z-score: 4.88 for the first, 0.274 for the second.

First: CCTACTGGGCCATCAGGTTATTGATATCAACGTT
Second: TAGCCTAGGTCATTCAGAGGCCAGTATAGAAAGC
The PBM binding z-score of the first is lower: 0.464 for the first, 3.33 for the second.

First: CCTACAGGGCCATTCAGAGGTCATTGATCATATG
Second: CGTCCAAGGTCAATGCTAGGTCAGTGGAAGCATT
The PBM binding z-score of the first is lower: 4.27 for the first, 4.74 for the second.

First: GCTGCTAGGTCAGGCTGGTCAGCTAACGGGTACG
Second: TCTAGTTGGTCCAAGGTCACACACTCGAAATGCG
The PBM binding z-score of the first is lower: 2.55 for the first, 4.11 for the second.

First: CATACAGGGTCAGCTAGGCCATAGTAGGGACGGC
Second: CCTCGGAGGACAACAGGACGTCAGAGCTGCCAGA
The PBM binding z-score of the first is higher: 3.28 for the first, 0.189 for the second.

Compared with TCGAGTAGGTTAGTCGGGGCAATCAGCCAACATA, CGTCGAAGGTCAGCAGGTCAGTGAAAGCGACGTG is higher in PBM binding z-score: 0.889 for the first, 4.94 for the second.

First: TAGCCTAGGTCATTCAGGGGCCCGTATAGAAAGC
Second: GCTAGCAAGCCATTTGGGTCACTCAATGACGGGC
The PBM binding z-score of the first is higher: 2.42 for the first, 1.36 for the second.
